# Where “and” joins values, the source holds several entries; their conditions need not be identical. Identical values can stand only once. Calls of active or inactive are those of the source.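 Rule for the calls, unless noted: active = compounds whose cell count with miR-34 switched on is under 0.7 times the count with it off; inactive = the rest.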
# Legend:
# [1] = compounds altering circadian rhythm period length – cell-based, LOPAC library, luminescence reporter (AID 2774; call rule not given here;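 note: values are relative to mean of DMSO wells on each plate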); settings: circadian reporter cells, at 7 µM, actives lie on both sides
# [2] = compounds altering viability of human ES cells (AID 493140; call rule not given here;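 note: cells exposed to compounds for four days before counting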); settings: human embryonic stem cell survival screen; stronger effect = higher value
# [3] = P. berghei load reduction in hepatocytes – cell-based, HepG2, luciferase luminescence, HepG2 viability, primary screen (AID 624349; in the data active = parasite load remaining mostly below about 12%, no sharp cut-off; inactive = mostly above about 10%;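 note: 100% = mean of DMSO negative control wells on the same plate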); settings: P. berghei liver stage in HepG2, luciferase luminescence, concentration not given here; parasite load remaining: stronger effect = lower value; viability: measured here: HepG2 viability without parasites
# [4] = test system: Hepatitis C virus NS3 helicase; assay: blockers of NS3h binding to ssDNA – biochemical, fluorescence polarization, LOPAC1280 library, primary screen (AID 687035; in the data active = inhibition above about 37%); settings: Purified HCV NS3 helicase, Cy5-dT15 ssDNA binding fluorescence polarization; stronger effect = higher value; concentration not given here
# [5] = Wnt pathway potentiators raising nuclear beta-catenin – imaging, WNT3A-conditioned medium, mouse C2C12, NPC library, primary screen (AID 1117326; in the data active = nuclear beta-catenin stimulation mostly above about 4.2%, no sharp cut-off; inactive = mostly below about 10%); settings: stronger effect = higher value
# [6] = stimulators of insulin release from INS-1E, primary screen, cell-based, 5 mM glucose, NPC library (AID 1117329;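 active = compound raises insulin release from rat beta cells at 5 mM glucose, no numeric limit stated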); settings: rat INS-1E insulin secretion, at 10 µM, stronger effect = higher value
# [7] = growth inhibition of GSK3B-pretreated HCT116 cells – cell-based, CellTiter-Glo, 0.2 to 20 µM (AID 1117336;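 active = compounds lowering colon cancer cell viability after pretreatment blocking the GSK3B kinase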); settings: HCT116 viability after GSK3B inhibitor, at 20 µM, stronger effect = higher value
# [8] = inhibition of endothelial tube formation, primary screen, imaging, VEGF stimulated, CD31 staining, tube area, NPC library (AID 1117340;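 active = compound that reduces growth-factor-driven endothelial tube area in a mixed cell culture, no cutoff stated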); settings: VEGF-stimulated ADSC/ECFC co-culture, at 10 µM, stronger effect = higher value
# [9] = GLP1 release stimulators, primary, NCI-H716, NPC library (AID 1117341;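 active = compound raises GLP1 secretion from the human gut endocrine cells, with no numeric limit stated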); settings: NCI-H716 cells, at 10 µM, stronger effect = higher value
# [10] = HCT116 colon cancer cell growth inhibition, primary screen, CellTiter-Glo luminescence, NPC library (AID 1117342;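 active = compounds that lower survival of HCT116 colon cancer cells in the luminescence readout, no numeric limit stated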); settings: at 20 µM (top of the series)
# [11] = reduced SW480 viability measured with CellTiter-Glo, NPC library, primary (AID 1117343;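 active = compounds that lower viability of the colon cancer cells in the luminescence readout, with no numeric limit stated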); settings: CellTiter-Glo luminescence; at 20 µM (top of the series)
# [12] = NPC library primary testing for decreased DLD-1 cell viability via CellTiter-Glo (AID 1117346;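 active = compounds that lower survival of DLD-1 colon cancer cells in the luminescence readout, no cutoff given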); settings: DLD-1 viability, CellTiter-Glo luminescence; at 20 µM (top of the series)
# [13] = test system: Aerobactin synthetase IucA (Klebsiella pneumoniae, hypervirulent); assay: biochemical IucA inhibition screen of LOPAC library by absorbance (AID 1346212; call rule not given here;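 note: 100% = no compound wells and 0% = no enzyme wells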); settings: IucA enzyme assay, absorbance (OD) readout; stronger effect = lower value;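 tested at 8 µM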
# [14] = viability loss with induced miR-34 in A549 – imaging, A549 dox-inducible miR-34, nuclei and caspase counts, primary screen (AID 1347080); settings: A549 miR-34 inducible, Hoechst nuclei count, 48 h
# [15] = MELAS cybrid and Rieske KO viability enhancers – cell-based, MELAS cybrids, Rieske KO mouse fibroblasts, CellTiter-Glo, primary screen (AID 1508586;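 active = mean z-score across replicates of 1.96 or higher in either the MELAS or the Rieske mutant cell line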;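 note: z relative to plate mean and SD of compound and empty wells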); settings: low glucose
# [16] = galactose survival enhancers in mitochondrial complex I cybrids – cell-based, galactose medium, ATP luminescence, primary screen (AID 1645843;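 active = z-score of at least 1.8 in each of two replicates, scored against plate mean and spread of sample wells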;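 note: positive z means more ATP and so rescue of galactose-driven cybrid death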); settings: complex I mutant cybrid cells, 72 h, stronger effect = higher value
# [17] = EMT-state selective cytotoxicity in co-culture – imaging, PC-3E GFP, TEM4-18 mCherry, primary screen (AID 1345086;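 active = compounds killing one labelled cell type while sparing the other, by normalised counts and ratio limits, not self-fluorescent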;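 for all read-outs here: cells exposed to compound for 72 h before imaging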;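 for red/green cell ratio (normalised): normalised mesenchymal count divided by normalised epithelial count so high means epithelial killing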); settings: PC-3E GFP / TEM4-18 mCherry co-culture, imaging cell counts, at 1 µM; for red/green cell ratio (normalised): actives lie on both sides
# [18] = molecular target: NAD(+) hydrolase SARM1 (Homo sapiens) (UniProt Q6SZW1); assay: blocking NAD cleavage by SARM1 SAM-TIR – cell lysate, NAD-Glo luminescence (AID 1508614;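 active = compound whose remaining NAD level is above about 45 nM, limit read from the data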;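 note: higher remaining NAD means stronger inhibition of SARM1 NADase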); settings: SAM-TIR HEK293T lysate NADase, at 1 µM, stronger effect = higher value
# [19] = measured here: relative caspase fold change +Dox/-Dox
# [20] = measured here: total cells with miR-34 induction, stronger effect = lower value
# [21] = measured here: total cells without miR-34 induction
# [22] = MELAS cybrid survival, CellTiter-Glo 48 h, stronger effect = higher value
# [23] = Rieske KO mouse fibroblast survival, CellTiter-Glo 72 h
# [24] = measured here: epithelial PC-3E GFP cell survival
# [25] = measured here: mesenchymal TEM4-18 mCherry cell survival
# [26] = counts scaled to control wells, 1 = unselective
# Chain of NAD(+) hydrolase SARM1 (Homo sapiens) (Q6SZW1 whole entry, looked up): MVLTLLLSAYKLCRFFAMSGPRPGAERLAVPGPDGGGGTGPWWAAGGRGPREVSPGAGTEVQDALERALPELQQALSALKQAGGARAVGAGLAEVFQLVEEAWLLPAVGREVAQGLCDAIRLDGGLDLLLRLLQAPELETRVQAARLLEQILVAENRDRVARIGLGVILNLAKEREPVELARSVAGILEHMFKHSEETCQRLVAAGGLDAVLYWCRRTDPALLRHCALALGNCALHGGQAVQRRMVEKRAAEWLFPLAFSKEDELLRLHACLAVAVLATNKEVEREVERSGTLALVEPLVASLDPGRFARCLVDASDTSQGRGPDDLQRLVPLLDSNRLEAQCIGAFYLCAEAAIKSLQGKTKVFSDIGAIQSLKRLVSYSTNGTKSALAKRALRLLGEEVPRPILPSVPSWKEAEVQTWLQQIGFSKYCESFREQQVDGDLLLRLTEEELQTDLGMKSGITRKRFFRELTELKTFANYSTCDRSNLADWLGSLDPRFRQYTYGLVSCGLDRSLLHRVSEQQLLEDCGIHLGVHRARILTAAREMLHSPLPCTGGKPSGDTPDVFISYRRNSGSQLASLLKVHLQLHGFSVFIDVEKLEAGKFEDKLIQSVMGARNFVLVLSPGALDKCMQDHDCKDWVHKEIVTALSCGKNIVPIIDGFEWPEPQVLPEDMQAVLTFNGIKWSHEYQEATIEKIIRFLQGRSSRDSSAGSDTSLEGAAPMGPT
compound,measurement,setting,value
CC(=O)[C@H]1CC[C@H]2[C@@H]3CC[C@H]4C[C@H](O)CC[C@]4(C)[C@H]3C(=O)C[C@]12C,period change,[1],-0.1 h (inactive)
same,survival,[2],20.1 (inactive)
same,parasite load remaining,[3],70.8% (inactive)
same,viability,[3],72.4%
same,inhibition,[4],-1% (inactive)
same,nuclear beta-catenin stimulation,[5]; at 10 µM,0.5% (inactive)
same,nuclear beta-catenin stimulation,"[5]; stimulation, at 2 µM",-0.7%
same,insulin secretion stimulation,[6],3.1% (inactive)
same,viability decrease,[7],28% (inactive)
same,tube area decrease,[8],-23.1% (inactive)
same,GLP1 secretion stimulation,[9],-1.7% (inactive)
same,inhibition of viability,[10],41.1% (inactive)
same,viability decrease (inhibition),[11],67.8% (active)
same,viability decrease (inhibition),[12],19.9% (inactive)
same,remaining activity,[13],112% (inactive)
same,fold change,[14]; stronger effect = lower value,1.12 (inactive) and 0.844 (inactive)
same,fold change,[14]; [19],0.8 and 0.773
same,cell count,[14]; [20],11000 and 8700
same,cell count,[14]; [21],9770 and 10300
same,z-score,[15]; [22],0.566 (inactive)
same,z-score,[15]; [23],0.0524
same,z-score,[16],-0.315 (inactive)
O=C(O)Cc1ccccc1,parasite load remaining,[3],25.8% (inactive) and 52.8% (inactive)
same,viability,[3],91.1% and 112%
same,nuclear beta-catenin stimulation,[5]; at 10 µM,0.2% (inactive)
same,nuclear beta-catenin stimulation,"[5]; stimulation, at 2 µM",0.3%
same,insulin secretion stimulation,[6],-1.1% (inactive)
same,viability decrease,[7],-0.05% (inactive)
same,tube area decrease,[8],-39.3% (inactive)
same,GLP1 secretion stimulation,[9],-0.3% (inactive)
same,inhibition of viability,[10],-9.8% (inactive)
same,viability decrease (inhibition),[11],8.6% (inactive)
same,viability decrease (inhibition),[12],0.45% (inactive)
same,red/green cell ratio (normalised),[17],0.91 (inactive)
same,normalised cell number,[17]; [24],1.01
same,normalised cell number,[17]; [25],0.92
same,fold change,[14]; stronger effect = lower value,0.869 (inactive) and 0.823 (inactive)
same,fold change,[14]; [19],4.43 and 1.17
same,cell count,[14]; [20],10700 and 9120
same,cell count,[14]; [21],12300 and 11100
same,z-score,[15]; [22],0.496 (inactive)
same,z-score,[15]; [23],0.0978
same,remaining NAD,[18],10 nM (inactive)
same,z-score,[16],0.455 (inactive)
COP(=O)(OC)OC=C(Cl)Cl,parasite load remaining,[3],43.6% (inactive)
same,viability,[3],96%
same,nuclear beta-catenin stimulation,[5]; at 10 µM,-0.5% (inactive)
same,nuclear beta-catenin stimulation,"[5]; stimulation, at 2 µM",-1.3%
same,insulin secretion stimulation,[6],-1.6% (inactive)
same,viability decrease,[7],37% (inactive)
same,tube area decrease,[8],-16.8% (inactive)
same,GLP1 secretion stimulation,[9],-1.2% (inactive)
same,inhibition of viability,[10],-1.53% (inactive)
same,viability decrease (inhibition),[11],26.8% (inactive)
same,viability decrease (inhibition),[12],-3.8% (inactive)
same,red/green cell ratio (normalised),[17]; [26],1.1 (inactive)
same,normalised cell number,[17]; [24],1.09
same,normalised cell number,[17]; [25],1.2
same,fold change,"[14]; stronger effect = lower value, cell number ratio, induced over uninduced",0.895 (inactive)
same,fold change,[14]; [19],1.25
same,cell count,[14]; [20],10900
same,cell count,[14]; [21],12200
same,remaining NAD,[18],10 nM (inactive)
N#CC(C#N)=Cc1ccc(O)c(O)c1,period change,[1],-0.18 h (inactive)
same,survival,[2],57.1 (inactive)
same,inhibition,[4],0% (inactive)
same,nuclear beta-catenin stimulation,[5]; at 10 µM,3.9% (inactive)
same,nuclear beta-catenin stimulation,"[5]; stimulation, at 2 µM",3.3%
same,insulin secretion stimulation,[6],0.65% (inactive)
same,viability decrease,[7],86.7% (active)
same,tube area decrease,[8],17.4% (inactive)
same,GLP1 secretion stimulation,[9],-2.9% (inactive)
same,inhibition of viability,[10],55.1% (active)
same,viability decrease (inhibition),[11],62.8% (active)
same,viability decrease (inhibition),[12],48.5% (inactive)
same,remaining activity,[13],120% (inactive)
same,fold change,[14]; stronger effect = lower value,1.02 (inactive) and 0.942 (inactive) and 0.96 (inactive)
same,fold change,[14]; [19],1.77 and 0.329 and 1.5
same,cell count,[14]; [20],8900 and 8210 and 9690
same,cell count,[14]; [21],8760 and 8720 and 10100
same,z-score,[15]; [22],-0.508 (inactive)
same,z-score,[15]; [23],-0.257
same,z-score,[16],-0.735 (inactive) and -0.66 (inactive)
CNCC(=O)c1ccc(O)c(O)c1,nuclear beta-catenin stimulation,[5]; at 10 µM,-2.8% (inactive)
same,nuclear beta-catenin stimulation,"[5]; stimulation, at 2 µM",-1.5%
same,insulin secretion stimulation,[6],-0.7% (inactive)
same,viability decrease,[7],44.4% (inactive)
same,tube area decrease,[8],-23.7% (inactive)
same,GLP1 secretion stimulation,[9],-4.7% (inactive)
same,inhibition of viability,[10],20.7% (inactive)
same,viability decrease (inhibition),[11],24.3% (inactive)
same,viability decrease (inhibition),[12],19.2% (inactive)
same,red/green cell ratio (normalised),[17]; [26],1.24 (inactive)
same,normalised cell number,[17]; [24],1.18
same,normalised cell number,[17]; [25],1.47
same,fold change,[14]; stronger effect = lower value,0.925 (inactive) and 0.971 (inactive)
same,fold change,[14]; [19],0.648 and 0.466
same,cell count,[14]; [20],6760 and 7680
same,cell count,[14]; [21],7310 and 7920
same,z-score,[15]; [22],-0.0398 (inactive)
same,z-score,[15]; [23],-0.269
same,remaining NAD,[18],10 nM (inactive)
CCCN1CCC[C@@H]2Cc3nc(N)ncc3C[C@H]21,period change,[1],-0.24 h (inactive)
same,inhibition,[4],-1% (inactive)
same,nuclear beta-catenin stimulation,[5]; at 10 µM,4.8% (inactive)
same,nuclear beta-catenin stimulation,"[5]; stimulation, at 2 µM",-0.2%
same,insulin secretion stimulation,[6],-0.2% (inactive)
same,viability decrease,[7],-24.3% (inactive)
same,tube area decrease,[8],-0.4% (inactive)
same,GLP1 secretion stimulation,[9],-2.2% (inactive)
same,inhibition of viability,[10],-3.2% (inactive)
same,viability decrease (inhibition),[11],-4.6% (inactive)
same,viability decrease (inhibition),[12],-14.6% (inactive)
same,remaining activity,[13],118% (inactive)
same,fold change,[14]; stronger effect = lower value,0.958 (inactive)
same,fold change,[14]; [19],2.12
same,cell count,[14]; [20],9790
same,cell count,[14]; [21],10200
same,z-score,[16],0.925 (inactive)
Cc1nnc2n1-c1sc(CCC(=O)N3CCOCC3)cc1C(c1ccccc1Cl)=NC2,nuclear beta-catenin stimulation,[5]; at 10 µM,0.3% (inactive)
same,nuclear beta-catenin stimulation,"[5]; stimulation, at 2 µM",-0.9%
same,insulin secretion stimulation,[6],3.7% (inactive)
same,viability decrease,[7],11.7% (inactive)
same,tube area decrease,[8],1.8% (inactive)
same,GLP1 secretion stimulation,[9],0.4% (inactive)
same,inhibition of viability,[10],13.6% (inactive)
same,viability decrease (inhibition),[11],-4.5% (inactive)
same,viability decrease (inhibition),[12],-5.7% (inactive)
same,fold change,[14]; stronger effect = lower value,1.01 (inactive)
same,fold change,[14]; [19],0.912
same,cell count,[14]; [20],9280
same,cell count,[14]; [21],9210
same,z-score,[16],-0.365 (inactive)
C[C@]12CC[C@H](O)CC1=CC[C@@H]1[C@@H]2CC[C@]2(C)C(=O)CC[C@@H]12,period change,[1],-0.175 h (inactive)
same,parasite load remaining,[3],67.8% (inactive) and 14.9% (inactive)
same,viability,[3],72.6% and 126%
same,nuclear beta-catenin stimulation,[5]; at 10 µM,3.7% (inactive)
same,nuclear beta-catenin stimulation,"[5]; stimulation, at 2 µM",1.2%
same,insulin secretion stimulation,[6],-3% (inactive)
same,viability decrease,[7],3.8% (inactive)
same,tube area decrease,[8],8% (inactive)
same,GLP1 secretion stimulation,[9],1.9% (inactive)
same,inhibition of viability,[10],-21.8% (inactive)
same,viability decrease (inhibition),[11],113% (active)
same,viability decrease (inhibition),[12],8.95% (inactive)
same,fold change,[14]; stronger effect = lower value,0.917 (inactive)
same,fold change,[14]; [19],1.38
same,cell count,[14]; [20],8820
same,cell count,[14]; [21],9620
same,z-score,[15]; [22],0.542 (inactive)
same,z-score,[15]; [23],-0.656
same,remaining NAD,[18],10 nM (inactive)
same,z-score,[16],-0.16 (inactive)
COC[C@@H](NC(C)=O)C(=O)NCc1ccccc1,nuclear beta-catenin stimulation,[5]; at 10 µM,0.6% (inactive)
same,nuclear beta-catenin stimulation,"[5]; stimulation, at 2 µM",-0.7%
same,insulin secretion stimulation,[6],-0.4% (inactive)
same,viability decrease,[7],-7.9% (inactive)
same,tube area decrease,[8],-1.1% (inactive)
same,GLP1 secretion stimulation,[9],-0.8% (inactive)
same,inhibition of viability,[10],1.2% (inactive)
same,viability decrease (inhibition),[11],-1% (inactive)
same,viability decrease (inhibition),[12],9.6% (inactive)

# — PubChem BioAssay
